# Source: PubChem BioAssay (several laboratories)
# A selection: hits, their analogues and other compounds. The true share with any hit is near 2.1%.
# PrPC TRFRET: cell surface PrPC inhibition, primary TR-FRET screen; 370,000 tested, 0.43% active; TR-FRET read-out; AID 720596; inhibition, % at 13.8 µM; in the data active = inhibition above about 24%
# BJeLR viability: kills HRASV12-expressing BJeLR cells | AID 1554 | 300,000 tested, 0.17% active | BJeLR (HRASV12) viability, CellTiter-Glo ATP luminescence, 48 h | inhibition, % (test concentration not listed); in the data active = inhibition above about 50%
# PfHsp40 yeast: restores yeast growth despite PfHsp40 toxicity; S. cerevisiae expressing PfHsp40, growth rescue, ATP luminescence; growth rescue, % at 12.5 µM; 340,000 tested, 0.68% active; in the data active = growth rescue above about 28%, passing the limit was not always enough;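 note: yeast W303a lacking pdr1 and pdr3 grown in galactose medium; growth measured after three days at 30 °C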
# PrP 5UTR inh: suppresses PrP 5' UTR mRNA reporter expression; cell-based PrP 5' UTR mRNA reporter, plate reader; 340,000 tested, 0.35% active; AID 488862; inhibition, % (no concentration beside the values); in the data active = inhibition above about 52%
# VHR inh abs: DUSP3 (human) phosphatase inhibition; P51452; AID 1654; recombinant VHR phosphatase, pNPP absorbance; 290,000 tested, 0.52% active; inhibition, % at 13.3 µM; in the data active = inhibition above about 50%
# Target sequence (P51452 whole entry, looked up): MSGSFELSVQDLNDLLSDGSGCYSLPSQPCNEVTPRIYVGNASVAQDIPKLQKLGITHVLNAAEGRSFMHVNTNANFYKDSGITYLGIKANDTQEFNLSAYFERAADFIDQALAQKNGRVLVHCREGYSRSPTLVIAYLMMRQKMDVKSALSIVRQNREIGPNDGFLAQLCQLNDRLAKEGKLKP
# MazF activator: MazEF (E. coli) toxin RNase activation. P0AE70. FAM/BHQ RNA-DNA oligo cleavage fluorescence, 5 h. activation, % at 20 µM. 350,000 tested, 0.32% active; in the data active = activation above about 50%
# Target sequence (P0AE70 whole entry, looked up): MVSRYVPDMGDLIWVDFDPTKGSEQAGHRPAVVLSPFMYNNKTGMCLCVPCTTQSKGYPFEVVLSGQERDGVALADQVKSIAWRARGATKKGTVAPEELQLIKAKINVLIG
# Hits are given with their value; 0 = inactive; - = no result shown.
SMILES,PrPC TRFRET,BJeLR viability,PfHsp40 yeast,PrP 5UTR inh,VHR inh abs,MazF activator
O=[N+]([O-])c1ccccc1/C=N/N1CCN(Cc2ccccc2)CC1,0,0,0,0,58,0
CCC1=NN(C(=O)c2ccccc2O)C(O)(c2ccccc2)C1 (stereo not drawn),0,0,83,0,0,0
Cn1c(NCc2ccccc2F)nc2cc(-c3cccc(Cl)c3)sc2c1=O,0,-,-,-,-,-
Cc1ccccc1OCCn1c(=S)[nH]c2ccccc21,0,0,0,0,0,0
Cc1ccc(C2=CC(c3ccc(C)cc3)n3ncnc3N2)cc1 (stereo not drawn),0,0,69,0,-,0
O=C(Nc1nnc(-c2cccs2)o1)c1cccc(Oc2ccccc2)c1,0,-,500,0,0,0
Cc1ccc(-n2nnnc2SCC(=O)c2c(N)n(C3CC3)c(=O)[nH]c2=O)cc1C,0,-,0,0,-,57
CN(C)c1ccc(N=Cc2nc(-c3ccccc3)oc2OC(=O)c2cccc(Cl)c2)cc1,0,0,0,0,0,126
COc1ccc(C(=O)NCCCCNC(=O)c2ccc(OC)c(OC)c2)cc1OC,0,0,0,0,0,0
O=C1ON=C(c2ccc(Cl)c([N+](=O)[O-])c2)/C1=C/c1cccc([N+](=O)[O-])c1O,0,-,0,0,-,0
COc1ccccc1/C=C1\SC(=S)N(NS(=O)(=O)c2ccc(C)cc2)C1=O,0,0,32.3,0,0,0
Cc1ccc(NC(=S)c2nc3ccccc3[nH]2)c(C)c1,0,0,331,0,0,0
O=c1c2cc(Br)ccc2nc(-c2ccc([N+](=O)[O-])cc2)n1O,0,0,160,0,0,0
COc1ccccc1C(=O)NC(CCSC)C(=O)NNC(=O)c1ccc(F)cc1 (stereo not drawn),0,0,0,0,0,0
OC(CNCC1CCCO1)Cn1c2ccc(Cl)cc2c2cc(Cl)ccc21 (stereo not drawn),0,0,0,0,0,0
CN(C)c1cc(Nc2ccc(O)cc2)c([N+](=O)[O-])c2nonc12,0,0,0,0,0,0
CC(C)Cn1c2c(c(=O)[nH]c1=O)C(NS(=O)(=O)c1ccc(Cl)cc1)(C(F)(F)F)C(=O)N2 (stereo not drawn),0,0,0,0,0,0
COc1ccc(/C=C/C(=O)Nc2cccc(S(=O)(=O)NC3=NCCCCC3)c2)cc1OC,0,-,0,0,-,0
COc1ccc(NC(=O)c2c(-c3c(Cl)cccc3Cl)noc2C)c(OC)c1,0,0,0,0,0,0
CCOc1ccc(/C=C2\SC(=S)N(NS(=O)(=O)c3ccccc3)C2=O)cc1OC,0,0,60.2,0,0,0
CCn1cc(/C=c2/sc3n(c2=O)C2c4ccccc4OC(C)(N=3)C2C(=O)OC)c(C)n1 (stereo not drawn),0,0,0,0,53,0
COc1ccccc1C1CCN(C(=O)c2ccccc2)CC1,0,0,0,0,0,0
O=c1cc(CSc2nnc(COc3ccc(Cl)cc3)o2)c2ccccc2[nH]1,0,0,0,0,0,51
CCOCCCN1C(=O)C(=O)N(CC(=O)N2c3ccccc3NC(=O)CC2C)C1=O (stereo not drawn),0,-,0,0,-,0
N#Cc1c(-c2ccccc2F)cc(C2CC2)nc1SCC(=O)c1cccs1,0,0,0,0,0,65
SMILES,PrPC TRFRET,BJeLR viability,PfHsp40 yeast,PrP 5UTR inh,VHR inh abs,MazF activator
CCCN(CCC)c1nc(N)c(C#N)c(CC#N)c1C#N,-,0,0,0,0,134
CCOC(=O)c1c(P(=O)(N2CCOCC2)N2CCOCC2)noc1N,0,0,0,0,53,0
N#Cc1ccc(NC(=O)Cn2cnc(S(=O)(=O)N3CCc4ccccc43)c2)cc1,0,0,0,0,0,0
N#C/C(=C(/O)COC(=O)Cc1c[nH]c2ccccc12)c1nc2ccccc2[nH]1,0,0,80,0,0,0
CCC(CC)C(=O)Nc1c(C(=O)N2CCN(c3ccccc3)CC2)oc2ccccc12,0,0,0,0,0,0
CC1=Nc2cc(C(=O)NCC3CCCO3)ccc2Sc2ccc(C)cc21 (stereo not drawn),0,0,0,0,0,0
Cc1ccc(S(=O)(=O)n2ccc(-c3ccc(OCc4c(F)cccc4Cl)cc3)n2)cc1,0,0,0,0,53,0
C[C@@H]1ON(C)[C@H]2C[C@H]3c4[nH]c5c(-c6ccccc6)cccc5c4CCN3C[C@@H]12,0,-,-,-,-,-
Cc1ccc(-n2ccnc2SCC(=O)c2c(N)n(C3CC3)c(=O)[nH]c2=O)cc1C,0,-,0,0,-,0
CCCCN(C)Cc1c(O)ccc2c(=O)c(-c3ccccc3OC)coc12,0,0,0,0,0,0
N/C(=N\OC(=O)c1cccc2ccccc12)c1ccccn1,0,0,0,0,0,0
Cc1nc(SCc2ccc(OCCC(C)C)cc2)n[nH]1,0,0,301,0,0,0
CCCn1nc(NC(=O)c2cccs2)c2cc3cc(OC)ccc3nc21,0,0,68,0,0,0
c1ccc2[nH]c(CNc3nc(N4CCOCC4)nc4c3ncn4-c3ccsc3)nc2c1,0,-,-,-,-,-
CC(C)(C)NC(=O)CSCc1ccc(Br)cc1,0,0,0,0,53,0
O=C(NCCc1ccccc1)c1ccc(CS(=O)(=O)Cc2ccc(F)cc2)o1,0,0,0,0,0,0
CC1(C(=O)NCc2cccc3ccccc23)CCN1CCc1ccccc1 (stereo not drawn),0,-,-,-,-,-
CCOc1cc(/C=N/NC(=O)c2ccccn2)ccc1OC(=O)c1cccs1,0,0,0,0,0,0
CCN(CCO)c1ccc(Nc2cc(-c3ccc(-c4ccccc4)cc3)ncn2)cc1,0,-,-,-,-,-
CCOC(=O)N1C2C=CC(C2)N1C(=O)OCC,0,-,0,0,-,157
Cc1cccc(-c2nnn3c2nc(NCCc2ccc(S(N)(=O)=O)cc2)c2ccccc23)c1,0,0,0,0,0,0
O=C(Nc1ccc2nn(-c3ccccc3)nc2c1)c1ccc2c(c1)OCCO2,0,0,0,0,0,0
Cc1cc(C)c(OCC(=O)Nc2nc(-c3ccccn3)cs2)c(C)c1,0,0,313,0,0,0
CCC(C(=O)NCc1ccco1)N(C(=O)CNS(=O)(=O)c1ccc(C)cc1)c1ccccc1F (stereo not drawn),0,0,0,0,0,0
CCOc1cccc(/C=N/NC(=O)c2cccnc2)c1O,0,0,0,0,52,0
SMILES,PrPC TRFRET,BJeLR viability,PfHsp40 yeast,PrP 5UTR inh,VHR inh abs,MazF activator
Cc1ccc(C(=O)Oc2oc(-c3ccccc3)nc2C=Nc2ccc(N(C)C)cc2)cc1,0,0,0,0,0,870
COCCNC(=O)/C(C#N)=C1\N=C(NC(=O)c2ccco2)c2ccccc21,0,-,-,-,-,0
CCC(=O)NC(c1ccco1)c1cc(Cl)c2cccnc2c1OC (stereo not drawn),0,-,0,0,-,0
CN1C(=O)CC(Nc2cccc3cccc(N)c23)C1=O (stereo not drawn),-,0,0,0,58.3,0
Cc1nc2ccc(C(C(F)(F)F)(C(F)(F)F)C(F)(F)F)cc2[nH]1,0,0,241.2,0,0,0
Cc1nc(SCc2ccc(F)cc2)n[nH]1,0,0,0,0,0,0
COc1ccc(OC)c(/C=N/NC(=O)CSc2cc(C)nc3c(OC)cccc23)c1,0,0,0,0,53.0,0
